Test results reported in the supplement of paper PMC3414501.
Where a name gives a salt, the structure may show the parent alone.

Key:
[1] = tested on: S. cerevisiae SK1 pCDA2-eGFP (USY613), sporulating; assay: CDA2-GFP sporulation assay sensitivity score (z-score vs DMSO controls); higher = stronger inhibition of sporulation, active = hit call of the paper;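 note: active if sensitivity score above 5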
[2] = tested on: S. cerevisiae NKY1551 his4x/his4B, sporulating; assay: HIS4 meiotic recombination assay sensitivity score (z-score vs DMSO controls); higher = stronger inhibition of sporulation/recombination, active = hit call of the paper;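 note: active if sensitivity score above 5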
[3] = tested on: S. cerevisiae AD1-9 (efflux-pump deficient), vegetative growth in YPD; assay: growth sensitivity score (doubling time z-score vs DMSO controls); higher = slower growth, strongly negative scores also mark growth inhibition (complete suppression), active = hit call of the paper
Method in brief: (§1)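 Rich medium in microtiter plates was seeded with Saccharomyces cerevisiae strains BY4741 and AD1-9 at an OD600 of 0.065, and compounds were added as a 1:100 dilution of DMSO stock. A Tecan GENios reader recorded optical density every 15 min for 24 hours, with eight solvent-only wells in each experiment. Average doubling time was the time to reach a set generation point divided by generation number. The growth sensitivity score was the compound mean minus the solvent-only mean, divided by the solvent-only standard deviation.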

[4] = tested on: S. cerevisiae BY4741 (wild-type), vegetative growth in YPD; assay: as above
Method in brief: as §1

Structure (SMILES) | CDA2-GFP sporulation assay sensitivity score [1] | HIS4 meiotic recombination assay sensitivity score [2] | growth sensitivity score [3] | growth sensitivity score [4]
CC(=O)N1CCN(c2ccc(OCC3COC(Cn4ccnc4)(c4ccc(Cl)cc4Cl)O3)cc2)CC1 (stereo not given) [Ketoconazole] (stock concentration (mM, diluted 1:100): 10) | 0.13 (inactive) | -1.74 (inactive) | 155 (active) | 35.3 (active)
Cc1[nH]c(=O)c(C#N)cc1-c1ccncc1 [Milrinone] (stock concentration (mM, diluted 1:100): 10.1) | -1.34 (inactive) | -0.23 (inactive) | -2.83 | -0.97 (inactive)
COc1cc(C(=O)NS(=O)(=O)c2ccccc2C)ccc1Cc1cn(C)c2ccc(NC(=O)OC3CCCC3)cc12 [Zafirlukast] (stock concentration (mM, diluted 1:100): 10) | 0.72 (inactive) | 1 (inactive) | 40.9 (active) | -1.75 (inactive)
CN(C/C=C/C#CC(C)(C)C)Cc1cccc2ccccc12 [Terbinafine hydrochloride] (stock concentration (mM, diluted 1:100): 8.9) | -2.07 (inactive) | -0.72 (inactive) | 30.1 (active) | 93.8 (active)
Nc1ncnc2c1ncn2[C@@H]1O[C@H](CO)C[C@@H]1O [3-Deoxydenosine] (stock concentration (mM, diluted 1:100): 10) | 19.9 (active) | 7.05 (active) | 110 (active) | 1.06 (inactive)
CC1(C)C[C@@H]1C(=O)N/C(=C\CCCCSC[C@H](N)C(=O)O)C(=O)O [Cilastatin] (stock concentration (mM, diluted 1:100): 9.4) | -1.2 (inactive) | -0.68 (inactive) | -1.86 (inactive) | -0.97 (inactive)
COC(=O)C1=C(C)NC(C)=C(C(=O)OC(C)C)C1c1cccc2nonc12 (stereo not given) [Isradipine] (stock concentration (mM, diluted 1:100): 9.9) | 1.45 (inactive) | 5.46 (active) | 137 (active) | 0.93 (inactive)
Nc1nc(Cl)nc2c1ncn2[C@@H]1O[C@H](CO)[C@@H](O)[C@H]1O [2-Chloroadenosine] (stock concentration (mM, diluted 1:100): 10) | -0.44 (inactive) | -0.54 (inactive) | -1.1 (inactive) | -1.07 (inactive)
C#C[C@]1(O)CC[C@H]2[C@@H]3CCc4cc(OC)ccc4[C@H]3CC[C@@]21C [Mestranol] (stock concentration (mM, diluted 1:100): 10) | 4.85 (inactive) | -0.79 (inactive) | 3.53 (active) | 0.8 (inactive)
CCN1CCN(c2cc3c(cc2F)c(=O)c(C(=O)O)cn3C2CC2)CC1 [Enrofloxacin] (stock concentration (mM, diluted 1:100): 10) | 2.66 (inactive) | 1.36 (inactive) | 37.5 (active) | 3.15 (active)
Cn1c(NCCN(CCO)CCCc2ccc([N+](=O)[O-])cc2)cc(=O)n(C)c1=O [Nifekalant hydrochloride] (stock concentration (mM, diluted 1:100): 9.2) | 0.47 (inactive) | -0.61 (inactive) | 0.65 (inactive) | -0.07 (inactive)
CC(C)c1nc(CN(C)C(=O)N[C@H](C(=O)N[C@@H](Cc2ccccc2)C[C@H](O)[C@H](Cc2ccccc2)NC(=O)OCc2cncs2)C(C)C)cs1 [Ritonavir] (stock concentration (mM, diluted 1:100): 10) | -0.68 (inactive) | -1.41 (inactive) | 8.8 (active) | -0.97 (inactive)
CCN(CC)C(=O)C1(c2ccccc2)CC1CN (stereo not given) [Milnacipran] (stock concentration (mM, diluted 1:100): 10) | 2.47 (inactive) | -0.19 (inactive) | -0.1 (inactive) | -0.02 (inactive)
COc1ccc(C2CNC(=O)C2)cc1OC1CCCC1 (stereo not given) [Rolipram] (stock concentration (mM, diluted 1:100): 10) | -2.81 (inactive) | -0.47 (inactive) | -1.05 (inactive) | -0.71 (inactive)
CN(C)CCOC(c1ccccc1)c1ccccc1 [Diphenhydramine hydrochloride] (stock concentration (mM, diluted 1:100): 10) | 2.11 (inactive) | 8.82 (active) | 3.46 (active) | 0.81 (inactive)
